Experimental data from the supplement of paper PMC10849652.
Of roughly 7,900 targets only a part is listed; those with a hit were picked by preference. About 0.6% of all pairs of compound and target were hits. Values without a mark were called inactive.

Columns and labels:
Experiment in all cases: log2 fold change, soluble protein after heating vs DMSO (PISA); higher = thermal stabilisation; K562 cells, 10 uM, 30 min; active = over 0.2 and 3.5 SD of the protein, either way, in both replicates (recomputed)
[1] = compound: CC1=C(C=C(C=C1)NC(=O)C2=CC(=CC=C2)C(C)(C)C#N)NC3=CC4=C(C=C3)N=CN(C4=O)C
How it was run: (§1)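 K562 cells at 2×10^6 cells/mL were given 10 μM compound for 30 min. Aliquots then went through 3 min of heating across 48°C-58°C, were pooled, and were extracted in PBS with 0.5% NP-40 at 4°C, and the supernatant after 21,000xg for 90 min was quantified by TMTpro 16plex LC-MS/MS with channel sums equalised. Thermal stability relative to control samples, from duplicates, is given as log2 fold change.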

[2] = compound: CC1=C(C=C(C=C1)NC(=O)C2=CC(=CC=C2)N(C)C)NC(=O)C3=CC=C(C=C3)O
How it was run: as §1

[3] = compound: CC1=CC=C(C=C1)SC2=C3C=C(SC3=CN=C2)C(=O)N
How it was run: as §1

[4] = compound: CC1=NC(=CC=C1)C2=C(N=C(N2)C(C)(C)C)C3=CC4=NC=CN=C4C=C3
How it was run: as §1

Nexturastat A = compound: CCCCN(Cc1ccc(C(=O)NO)cc1)C(=O)Nc1ccccc1 [Nexturastat A]
How it was run: as §1

vemurafenib = compound: CCCS(=O)(=O)Nc1ccc(F)c(C(=O)c2c[nH]c3ncc(-c4ccc(Cl)cc4)cc23)c1F [vemurafenib]
How it was run: as §1

[5] = compound: CCCS(=O)(=O)Nc1ccc(F)c(C(=O)c2c[nH]c3ncc(Cl)cc23)c1F
How it was run: as §1

[6] = compound: CCCc1cc(C)[nH]c(=O)c1CNC(=O)c1cc(-c2ccnc(N3CCN(C)CC3)c2)cc2c1cnn2C(C)C
How it was run: as §1

givinostat = compound: CCN(CC)Cc1ccc2cc(COC(=O)Nc3ccc(C(=O)NO)cc3)ccc2c1 [givinostat]
How it was run: as §1

barasertib = compound: CCN(CCCOc1ccc2c(Nc3cc(CC(=O)Nc4cccc(F)c4)[nH]n3)ncnc2c1)CCOP(=O)(O)O [barasertib]
How it was run: as §1

[7] = compound: CC[C@@H]1C(=O)N(C)c2cnc(Nc3ccc(C(=O)NC4CCN(C)CC4)cc3OC)nc2N1C1CCCC1
How it was run: as §1

volasertib = compound: CC[C@@H]1C(=O)N(C)c2cnc(Nc3ccc(C(=O)N[C@H]4CC[C@H](N5CCN(CC6CC6)CC5)CC4)cc3OC)nc2N1C(C)C [volasertib]
How it was run: as §1

[8] = compound: CC[C@H](C)N1C=C(C2=C(C=C(C=C21)C3=CN=C(C=C3)N4CCNCC4)C(=O)NCC5=C(C=C(NC5=O)C)C)C
How it was run: as §1

epoxomicin = compound: CC[C@H](C)[C@@H](C(=O)N[C@@H]([C@@H](C)O)C(=O)N[C@@H](CC(C)C)C(=O)[C@]1(CO1)C)NC(=O)[C@H]([C@@H](C)CC)N(C)C(=O)C [epoxomicin]
How it was run: as §1

[9] = compound: CCn1c(C(=O)N(C2CC2)C2CC2)cc2c3c(ncn3C)c(Nc3cc(C)n(C)n3)nc21
How it was run: as §1

[10] = compound: CCn1cc(-c2ccnc3[nH]c(-c4cccc(CN(C)C)c4)cc23)c(-c2ccc(NC(=O)N(C)C)cc2)n1
How it was run: as §1

[11] = compound: CN(C)CC(=O)Nc1ccc2[nH]c(=O)c3ccccc3c2c1
How it was run: as §1

rosiglitazone = compound: CN(CCOC1=CC=C(C=C1)C[C@H]2C(=O)NC(=O)S2)C3=CC=CC=N3 (racemic) [rosiglitazone]
How it was run: as §1

[12] = compound: CN1C2=C(C3=C1C(=O)N(N=C3)CC4=CC(=CC=C4)N)SC(=C2)S(=O)C
How it was run: as §1

[13] = compound: CN1CCC(CNc2ccc3ncc(-c4cccc(OC(F)(F)F)c4)n3n2)CC1
How it was run: as §1

UniProt P12931, sequence (P12931 whole entry, looked up): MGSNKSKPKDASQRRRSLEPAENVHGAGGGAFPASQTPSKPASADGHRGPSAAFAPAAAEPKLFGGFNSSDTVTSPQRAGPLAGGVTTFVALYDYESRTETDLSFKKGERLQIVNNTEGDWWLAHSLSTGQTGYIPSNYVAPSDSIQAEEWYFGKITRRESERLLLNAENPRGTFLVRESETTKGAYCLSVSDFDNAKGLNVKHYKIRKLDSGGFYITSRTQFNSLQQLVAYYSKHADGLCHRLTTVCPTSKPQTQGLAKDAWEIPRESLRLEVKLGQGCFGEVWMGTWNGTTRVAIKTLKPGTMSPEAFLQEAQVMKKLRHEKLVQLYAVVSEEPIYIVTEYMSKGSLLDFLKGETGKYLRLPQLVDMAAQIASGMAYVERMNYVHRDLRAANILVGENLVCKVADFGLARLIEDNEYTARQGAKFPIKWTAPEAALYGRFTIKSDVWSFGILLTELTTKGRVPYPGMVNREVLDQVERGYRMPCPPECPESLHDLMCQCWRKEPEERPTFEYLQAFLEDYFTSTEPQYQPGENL
UniProt P23497, sequence (P23497 whole entry, looked up): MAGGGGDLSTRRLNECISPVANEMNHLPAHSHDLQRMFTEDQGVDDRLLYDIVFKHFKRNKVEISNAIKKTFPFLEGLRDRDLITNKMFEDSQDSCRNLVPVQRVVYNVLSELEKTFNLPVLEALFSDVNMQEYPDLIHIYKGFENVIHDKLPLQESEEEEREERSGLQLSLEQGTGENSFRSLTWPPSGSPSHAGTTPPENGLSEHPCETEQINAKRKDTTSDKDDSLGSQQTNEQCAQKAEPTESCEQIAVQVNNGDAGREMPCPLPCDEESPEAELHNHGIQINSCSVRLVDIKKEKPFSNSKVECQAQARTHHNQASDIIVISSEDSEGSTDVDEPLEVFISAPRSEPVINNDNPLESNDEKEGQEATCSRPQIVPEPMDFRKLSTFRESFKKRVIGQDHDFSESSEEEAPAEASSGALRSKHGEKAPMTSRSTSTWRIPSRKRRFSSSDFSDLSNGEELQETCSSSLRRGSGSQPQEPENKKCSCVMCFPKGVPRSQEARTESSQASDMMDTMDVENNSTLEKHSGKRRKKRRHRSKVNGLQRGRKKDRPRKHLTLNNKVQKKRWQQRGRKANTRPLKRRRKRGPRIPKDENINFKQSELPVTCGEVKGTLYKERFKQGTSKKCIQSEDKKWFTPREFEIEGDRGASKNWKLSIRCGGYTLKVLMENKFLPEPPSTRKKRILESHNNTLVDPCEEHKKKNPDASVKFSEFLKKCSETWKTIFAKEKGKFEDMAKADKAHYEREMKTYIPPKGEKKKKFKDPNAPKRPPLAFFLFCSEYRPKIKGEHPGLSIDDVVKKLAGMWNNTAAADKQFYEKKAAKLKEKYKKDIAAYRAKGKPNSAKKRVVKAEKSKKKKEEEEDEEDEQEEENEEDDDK
UniProt Q96DW6, sequence (Q96DW6 whole entry, looked up): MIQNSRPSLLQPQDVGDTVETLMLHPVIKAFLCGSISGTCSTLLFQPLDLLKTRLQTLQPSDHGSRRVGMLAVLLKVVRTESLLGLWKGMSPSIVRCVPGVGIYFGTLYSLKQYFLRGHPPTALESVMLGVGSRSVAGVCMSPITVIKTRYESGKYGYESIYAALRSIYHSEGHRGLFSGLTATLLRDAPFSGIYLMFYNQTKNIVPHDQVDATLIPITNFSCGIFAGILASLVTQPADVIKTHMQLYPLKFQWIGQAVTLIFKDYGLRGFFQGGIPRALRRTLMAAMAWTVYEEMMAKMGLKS
UniProt Q9Y5B9, sequence (Q9Y5B9 whole entry, looked up): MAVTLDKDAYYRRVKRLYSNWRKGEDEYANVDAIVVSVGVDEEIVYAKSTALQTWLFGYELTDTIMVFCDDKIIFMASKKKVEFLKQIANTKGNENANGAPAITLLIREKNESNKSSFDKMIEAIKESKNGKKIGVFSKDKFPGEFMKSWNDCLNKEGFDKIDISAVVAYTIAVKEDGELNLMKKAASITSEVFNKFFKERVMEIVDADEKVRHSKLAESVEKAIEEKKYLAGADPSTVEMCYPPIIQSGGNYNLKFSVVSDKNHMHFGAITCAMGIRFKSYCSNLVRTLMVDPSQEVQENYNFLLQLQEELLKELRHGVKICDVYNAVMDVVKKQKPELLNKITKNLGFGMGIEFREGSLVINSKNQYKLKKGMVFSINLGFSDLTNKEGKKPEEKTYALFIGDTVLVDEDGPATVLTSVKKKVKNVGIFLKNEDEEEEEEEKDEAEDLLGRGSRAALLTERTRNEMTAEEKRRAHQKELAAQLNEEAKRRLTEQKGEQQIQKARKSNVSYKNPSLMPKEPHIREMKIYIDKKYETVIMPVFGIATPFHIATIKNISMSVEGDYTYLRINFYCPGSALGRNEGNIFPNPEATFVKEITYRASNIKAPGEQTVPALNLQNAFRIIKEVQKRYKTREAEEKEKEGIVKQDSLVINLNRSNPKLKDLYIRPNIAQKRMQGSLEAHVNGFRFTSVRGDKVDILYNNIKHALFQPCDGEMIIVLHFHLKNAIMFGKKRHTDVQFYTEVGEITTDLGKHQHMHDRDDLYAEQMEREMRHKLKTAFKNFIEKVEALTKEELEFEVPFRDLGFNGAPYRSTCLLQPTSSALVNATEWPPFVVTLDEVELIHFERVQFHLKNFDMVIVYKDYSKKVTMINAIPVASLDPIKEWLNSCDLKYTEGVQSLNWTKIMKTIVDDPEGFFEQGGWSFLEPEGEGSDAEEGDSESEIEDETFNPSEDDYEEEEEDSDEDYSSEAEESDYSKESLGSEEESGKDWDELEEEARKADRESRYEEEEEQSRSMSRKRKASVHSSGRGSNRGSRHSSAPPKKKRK
UniProt Q9NUY8, sequence (Q9NUY8 whole entry, looked up): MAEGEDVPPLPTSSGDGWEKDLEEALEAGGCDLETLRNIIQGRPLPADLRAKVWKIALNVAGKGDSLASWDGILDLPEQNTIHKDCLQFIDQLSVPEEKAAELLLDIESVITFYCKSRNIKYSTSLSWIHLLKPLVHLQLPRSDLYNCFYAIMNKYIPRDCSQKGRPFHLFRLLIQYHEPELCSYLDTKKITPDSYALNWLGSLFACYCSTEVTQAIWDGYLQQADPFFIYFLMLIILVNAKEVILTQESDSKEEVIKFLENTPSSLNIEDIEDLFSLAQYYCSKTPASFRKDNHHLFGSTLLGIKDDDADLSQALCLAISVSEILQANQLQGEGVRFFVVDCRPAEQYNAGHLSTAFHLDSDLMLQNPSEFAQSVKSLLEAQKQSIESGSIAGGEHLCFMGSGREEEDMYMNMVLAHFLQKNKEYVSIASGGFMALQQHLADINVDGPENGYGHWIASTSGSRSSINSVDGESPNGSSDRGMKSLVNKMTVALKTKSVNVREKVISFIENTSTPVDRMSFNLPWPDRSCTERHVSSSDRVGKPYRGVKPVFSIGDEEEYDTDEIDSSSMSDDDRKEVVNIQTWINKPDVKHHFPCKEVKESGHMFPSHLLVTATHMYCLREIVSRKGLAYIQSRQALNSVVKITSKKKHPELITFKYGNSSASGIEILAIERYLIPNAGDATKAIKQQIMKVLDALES
UniProt Q9Y4R8, sequence (Q9Y4R8 whole entry, looked up): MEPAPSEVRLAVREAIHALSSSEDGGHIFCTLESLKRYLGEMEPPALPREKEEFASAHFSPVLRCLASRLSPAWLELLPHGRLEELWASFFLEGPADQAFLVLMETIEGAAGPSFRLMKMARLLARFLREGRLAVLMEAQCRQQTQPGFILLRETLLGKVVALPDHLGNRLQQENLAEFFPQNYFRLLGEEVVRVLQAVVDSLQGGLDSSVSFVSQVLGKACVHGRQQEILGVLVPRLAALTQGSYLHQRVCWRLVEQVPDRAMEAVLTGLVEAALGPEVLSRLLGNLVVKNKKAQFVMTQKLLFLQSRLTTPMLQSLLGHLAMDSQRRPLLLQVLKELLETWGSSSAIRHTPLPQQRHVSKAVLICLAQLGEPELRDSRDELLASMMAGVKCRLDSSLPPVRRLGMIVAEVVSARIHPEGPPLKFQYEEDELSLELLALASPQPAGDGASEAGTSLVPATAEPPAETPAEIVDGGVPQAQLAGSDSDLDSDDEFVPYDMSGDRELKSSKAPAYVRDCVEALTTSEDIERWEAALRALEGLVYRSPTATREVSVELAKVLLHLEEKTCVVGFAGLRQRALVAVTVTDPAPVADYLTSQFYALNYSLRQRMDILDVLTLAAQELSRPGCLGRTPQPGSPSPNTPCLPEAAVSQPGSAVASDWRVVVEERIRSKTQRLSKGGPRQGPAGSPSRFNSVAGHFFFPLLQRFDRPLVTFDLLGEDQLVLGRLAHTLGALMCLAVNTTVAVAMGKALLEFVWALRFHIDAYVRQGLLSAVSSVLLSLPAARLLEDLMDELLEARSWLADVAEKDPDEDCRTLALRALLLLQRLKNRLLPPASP
UniProt Q8WU79, sequence (Q8WU79 whole entry, looked up): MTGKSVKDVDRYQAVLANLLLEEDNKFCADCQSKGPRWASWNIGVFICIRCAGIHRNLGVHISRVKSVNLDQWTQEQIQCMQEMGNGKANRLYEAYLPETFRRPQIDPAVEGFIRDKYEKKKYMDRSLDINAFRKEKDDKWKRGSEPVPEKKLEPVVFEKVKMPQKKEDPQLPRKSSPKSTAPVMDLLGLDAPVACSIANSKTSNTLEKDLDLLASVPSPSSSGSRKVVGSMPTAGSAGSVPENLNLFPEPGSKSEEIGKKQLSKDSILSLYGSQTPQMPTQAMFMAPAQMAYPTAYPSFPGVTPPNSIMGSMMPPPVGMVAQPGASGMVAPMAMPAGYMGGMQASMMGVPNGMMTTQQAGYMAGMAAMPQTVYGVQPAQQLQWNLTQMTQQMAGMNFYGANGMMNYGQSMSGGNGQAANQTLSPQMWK
UniProt Q9UMY4, sequence (Q9UMY4 whole entry, looked up): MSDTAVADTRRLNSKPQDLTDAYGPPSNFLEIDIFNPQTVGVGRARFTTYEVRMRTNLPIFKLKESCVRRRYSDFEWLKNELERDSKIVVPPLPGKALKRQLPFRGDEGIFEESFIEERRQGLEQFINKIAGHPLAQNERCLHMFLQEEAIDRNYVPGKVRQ

Target | log2 fold change [1] | log2 fold change [2] | log2 fold change [3] | log2 fold change [4] | log2 fold change (Nexturastat A) | log2 fold change (vemurafenib) | log2 fold change [5] | log2 fold change [6] | log2 fold change (givinostat) | log2 fold change (barasertib) | log2 fold change [7] | log2 fold change (volasertib) | log2 fold change [8] | log2 fold change (epoxomicin) | log2 fold change [9] | log2 fold change [10] | log2 fold change [11] | log2 fold change (rosiglitazone) | log2 fold change [12] | log2 fold change [13]
ST3GAL2 (UniProt Q16842) | 0.064 | -0.054 | -0.216 | 0.066 | -0.012 | -0.032 | -0.013 | 0.212 | 0.078 | 0.112 | -0.28 | -0.562 (active) | -0.053 | -0.053 | -0.038 | 0.062 | 0.005 | 0.011 | -0.071 | -0.474 (active)
SNW1 (UniProt Q13573) | -0.035 | 0.041 | -0.017 | 0 | 0.074 | -0.04 | -0.017 | -0.045 | -0.041 | -0.02 | 0.094 | 0.078 | -0.052 | -0.012 | 0.03 | 0.044 | -0.027 | -0.047 | 0 | 0.078
SUPT16H (UniProt Q9Y5B9) | 0.082 | -0.081 | 0.01 | 0.102 | -0.019 | 0.186 | 0.093 | 0.061 | 0.223 | 0.187 | -0.426 | -0.363 | 0.095 | 0.085 | -0.108 | -0.089 | 0.285 | 0.073 | -0.02 | -0.198
SMAP2 (UniProt Q8WU79) | -0.033 | -0.063 | 0.016 | -0.054 | 0.029 | 0.058 | 0.055 | 0.043 | 0.04 | 0.052 | -0.054 | -0.3 (active) | 0.131 | 0.056 | -0.015 | -0.009 | 0.008 | 0.073 | -0.021 | 0.015
TELO2 (UniProt Q9Y4R8) | 0.04 | -0.026 | 0.028 | -0.057 | 0.143 | 0.12 | 0.089 | 0.014 | 0.084 | 0.05 | -0.083 | -0.359 (active) | -0.017 | -0.093 | -0.031 | 0.005 | 0.123 | 0.036 | 0.154 | -0.052
STEAP3 isoform 2 (UniProt Q658P3) | -0.009 | 0.015 | 0.008 | -0.003 | -0.05 | -0.027 | 0.007 | -0.025 | 0.005 | -0.004 | 0.036 | -0.013 | -0.023 | 0.01 | 0.028 | -0.084 | 0.002 | 0.021 | 0.041 | -0.096
SNX12 isoform 1 (UniProt Q9UMY4) | -0.021 | -0.006 | 0.032 | 0.024 | -0.082 | 0.054 | 0.059 | 0.008 | 0.004 | 0.062 | -0.124 | -0.252 (active) | 0.069 | 0.028 | -0.068 | 0.043 | -0.012 | 0.058 | 0.045 | -0.275 (active)
SP100 isoform 4 (UniProt P23497) | 0.02 | -0.004 | 0.072 | -0.008 | -0.119 | -0.019 | 0.159 | 0 | -0.005 | 0.003 | -0.021 | -0.065 | 0.012 | -0.006 | 0.023 | 0.056 | -0.045 | -0.009 | -0.059 | -0.064
TECR (UniProt Q9NZ01) | -0.017 | -0.034 | 0.031 | 0.069 | -0.043 | 0.021 | 0.113 | -0.084 | 0.011 | 0.007 | -0.116 | -0.24 (active) | 0.015 | 0.026 | 0.021 | -0.085 | 0.042 | 0.043 | -0.063 | -0.347 (active)
SPR (UniProt P35270) | 0.103 | -0.003 | 0.063 | -0.043 | -0.069 | -0.019 | 0.019 | 0.009 | -0.004 | -0.076 | 0.02 | 0.165 | 0.013 | -0.054 | 0.412 (active) | 0.073 | 0.153 | 0.008 | -0.184 | 0.012
TBC1D23 (UniProt Q9NUY8) | 0.029 | -0.038 | 0.005 | 0.005 | -0.071 | 0.035 | 0.034 | -0.074 | 0.006 | 0.041 | -0.228 | -0.261 | 0.008 | 0.049 | -0.05 | -0.069 | 0.025 | 0.042 | 0.043 | -0.651 (active)
SRP72 (UniProt O76094) | 0.024 | -0.01 | 0.034 | -0.009 | 0.171 | 0.037 | 0.09 | 0.046 | 0.143 | 0.078 | -0.093 | -0.518 | 0.119 | 0.001 | -0.104 | -0.034 | 0.03 | 0.047 | 0.119 | -0.168
SLC25A39 (UniProt Q9BZJ4) | -0.029 | 0.011 | 0.207 | 0.129 | -0.037 | -0.019 | -0.048 | -0.133 | -0.092 | 0.088 | 0.029 | -0.06 | 0.087 | 0.081 | 0.096 | -0.12 | 0.06 | -0.03 | 0.012 | -0.82 (active)
SLC25A38 (UniProt Q96DW6) | 0.075 | -0.011 | -0.047 | 0.076 | -0.012 | -0.059 | -0.019 | -0.145 | -0.004 | 0.014 | 0.013 | 0.009 | -0.002 | -0.025 | 0.048 | 0 | -0.02 | -0.028 | -0.017 | -0.048
SNX3 (UniProt O60493) | -0.013 | -0.064 | 0.073 | -0.004 | 0.037 | 0.046 | 0.122 | 0.02 | 0.09 | 0.045 | -0.071 | -0.147 | 0.107 | -0.033 | -0.176 | 0.057 | 0.077 | 0.018 | 0.116 | -0.319
SRC isoform 2 (UniProt P12931) | -0.006 | 0.022 | -0.016 | -0.06 | -0.075 | 0.068 | 0.069 | -0.06 | -0.091 | -0.01 | 0.079 | -0.03 | 0.108 | -0.16 | -0.101 | -0.066 | -0.032 | 0.029 | -0.002 | -0.149
